# Results: the supplement of paper PMC8728848
# The sample as a whole holds a higher share of the strongest signals than the screen did.
# Experiments:
# Experiment in all cases: glycan array binding signal (z-score within array); higher = stronger binding
# Settings in all cases: glycan notation: IUPAC condensed, linker removed
# [1] = target: Fuc(a1-2)Gal(b1-4)Glc
# In short: (§1)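 The binding signal is a Z-score computed within each array. Data were drawn from 3228 arrays in the Consortium for Functional Glycomics database, restricted to those with a known protein sequence. Scores were averaged over arrays of the same protein sequence at different concentrations or buffers, and over linkers, and negative values can be taken as non-binding.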
# [2] = target: Fuc(a1-2)Gal(b1-4)GlcNAc(b1-2)[Fuc(a1-2)Gal(b1-4)GlcNAc(b1-4)]Man(a1-3)[Fuc(a1-2)Gal(b1-4)GlcNAc(b1-2)Man(a1-6)]Man(b1-4)GlcNAc(b1-4)GlcNAc
# In short: as §1
# [3] = target: Fuc(a1-2)Gal(b1-4)GlcNAc(b1-3)[Fuc(a1-2)Gal(b1-4)GlcNAc(b1-6)]GalNAc
# In short: as §1
# [4] = target: Fuc(a1-2)[Gal(a1-3)]Gal(b1-4)[Fuc(a1-3)]Glc
# In short: as §1
# [5] = target: Fuc(a1-2)[Gal(a1-3)]Gal(b1-4)[Fuc(a1-3)]GlcNAc(b1-3)GalNAc
# In short: as §1
# [6] = target: Fuc(a1-2)[Gal(a1-4)]Gal(b1-4)GlcNAc
# In short: as §1
# [7] = target: Fuc(a1-2)[GalNAc(a1-3)]Gal
# In short: as §1
# [8] = target: Fuc(a1-2)[GalNAc(a1-3)]Gal(b1-3)GlcNAc(b1-3)GalNAc
# In short: as §1
# [9] = target: Fuc(a1-2)[GalNAc(a1-3)]Gal(b1-4)GlcNAc
# In short: as §1
# [10] = target: Fuc(a1-2)[GalNAc(a1-3)]Gal(b1-4)GlcNAc(b1-3)Gal(b1-4)GlcNAc(b1-3)Gal(b1-4)GlcNAc
# In short: as §1
# [11] = target: Fuc(a1-2)[GalNAc(a1-3)]Gal(b1-4)GlcNAc(b1-3)GalNAc
# In short: as §1
# [12] = target: Fuc(a1-2)[GalNAc(a1-3)]Gal(b1-4)[Fuc(a1-3)]GlcNAc
# In short: as §1
# [13] = target: Fuc(a1-3)GlcNAc
# In short: as §1
# [14] = target: Fuc(a1-3)[Gal(b1-4)]GlcNAc(b1-6)GalNAc
# In short: as §1
# [15] = target: Fuc(a1-3)[Gal3S(b1-4)]GlcNAc
# In short: as §1
# [16] = target: Gal(a1-4)Gal(b1-4)GlcNAc(b1-3)Gal(b1-4)Glc
# In short: as §1
# [17] = target: Gal(b1-3)GlcNAc(b1-3)GalNAc
# In short: as §1
# [18] = target: Gal(b1-3)GlcNAc(b1-6)Gal(b1-4)GlcNAc
# In short: as §1
# [19] = target: Gal(b1-3)[Fuc(a1-4)]GlcNAc(b1-3)Gal(b1-4)GlcNAc
# In short: as §1
# [20] = target: Gal(b1-3)[Neu5Ac(a2-6)]GalNAc
# In short: as §1
# [21] = target: Gal(b1-4)GlcNAc(b1-3)Gal(b1-3)GalNAc
# In short: as §1
# [22] = target: Gal(b1-4)GlcNAc(b1-3)Gal(b1-4)GlcNAc(b1-2)Man(a1-3)[Gal(b1-4)GlcNAc(b1-3)Gal(b1-4)GlcNAc(b1-2)Man(a1-6)]Man(b1-4)GlcNAc(b1-4)[Fuc(a1-6)]GlcNAc
# In short: as §1
# [23] = target: Gal(b1-4)GlcNAc(b1-3)Gal(b1-4)GlcNAc(b1-2)[Gal(b1-4)GlcNAc(b1-3)Gal(b1-4)GlcNAc(b1-6)]Man(a1-6)[Gal(b1-4)GlcNAc(b1-3)Gal(b1-4)GlcNAc(b1-2)Man(a1-3)]Man(b1-4)GlcNAc(b1-4)GlcNAc
# In short: as §1
# [24] = target: Gal(b1-4)GlcNAc(b1-3)Gal(b1-4)GlcNAc(b1-3)Gal(b1-4)GlcNAc(b1-3)Gal(b1-4)GlcNAc(b1-2)Man(a1-3)[Gal(b1-4)GlcNAc(b1-3)Gal(b1-4)GlcNAc(b1-3)Gal(b1-4)GlcNAc(b1-3)Gal(b1-4)GlcNAc(b1-2)Man(a1-6)]Man(b1-4)GlcNAc(b1-4)[Fuc(a1-6)]GlcNAc
# In short: as §1
# [25] = target: Gal(b1-4)GlcNAc(b1-3)Gal(b1-4)GlcNAc(b1-3)Gal(b1-4)GlcNAc(b1-3)Gal(b1-4)GlcNAc(b1-3)Gal(b1-4)GlcNAc(b1-2)Man(a1-3)[Gal(b1-4)GlcNAc(b1-3)Gal(b1-4)GlcNAc(b1-3)Gal(b1-4)GlcNAc(b1-3)Gal(b1-4)GlcNAc(b1-3)Gal(b1-4)GlcNAc(b1-2)Man(a1-6)]Man(b1-4)GlcNAc(b1-4)[Fuc(a1-6)]GlcNAc
# In short: as §1
# [26] = target: Gal(b1-4)GlcNAc(b1-6)[Gal(b1-3)]GalNAc
# In short: as §1
# [27] = target: Gal3S(b1-3)GlcNAc
# In short: as §1
# [28] = target: Gal3S(b1-4)[Fuc(a1-3)]Glc6S
# In short: as §1
# [29] = target: Gal3S6S(b1-4)GlcNAc
# In short: as §1
# [30] = target: GlcNAc(b1-3)Gal(b1-4)GlcNAc(b1-3)Gal(b1-4)GlcNAc(b1-3)Gal(b1-4)GlcNAc(b1-3)Gal(b1-4)GlcNAc(b1-2)Man(a1-3)[GlcNAc(b1-3)Gal(b1-4)GlcNAc(b1-3)Gal(b1-4)GlcNAc(b1-3)Gal(b1-4)GlcNAc(b1-3)Gal(b1-4)GlcNAc(b1-2)Man(a1-6)]Man(b1-4)GlcNAc(b1-4)[Fuc(a1-6)]GlcNAc
# In short: as §1
# [31] = target: GlcNAc(b1-3)Gal(b1-4)GlcNAc(b1-6)[Gal(b1-3)]GalNAc
# In short: as §1
# [32] = target: GlcNAc(b1-3)[GlcNAc(b1-6)]GalNAc
# In short: as §1
# [33] = target: Kdn(a2-6)Gal(b1-4)GlcNAc
# In short: as §1
# [34] = target: Man(a1-2)Man(a1-3)[Man(a1-2)Man(a1-6)]Man
# In short: as §1
# [35] = target: Man(a1-2)Man(a1-6)[Man(a1-3)]Man(a1-6)[Man(a1-2)Man(a1-2)Man(a1-3)]Man
# In short: as §1
# [36] = target: Neu5Ac(a2-3)Gal(b1-3)GlcNAc(b1-3)Gal(b1-3)GlcNAc
# In short: as §1
# [37] = target: Neu5Ac(a2-3)Gal(b1-3)GlcNAc(b1-3)GalNAc
# In short: as §1
# [38] = target: Neu5Ac(a2-3)Gal(b1-3)GlcNAc(b1-4)Gal(b1-4)Glc
# In short: as §1
# [39] = target: Neu5Ac(a2-3)Gal(b1-4)GlcNAc(b1-3)Gal(b1-4)GlcNAc
# In short: as §1
# [40] = target: Neu5Ac(a2-3)Gal(b1-4)GlcNAc(b1-3)Gal(b1-4)GlcNAc(b1-3)Gal(b1-4)GlcNAc(b1-2)Man(a1-3)[Neu5Ac(a2-3)Gal(b1-4)GlcNAc(b1-3)Gal(b1-4)GlcNAc(b1-3)Gal(b1-4)GlcNAc(b1-2)Man(a1-6)]GalNAc
# In short: as §1
# [41] = target: Neu5Ac(a2-3)Gal(b1-4)[Fuc(a1-3)]GlcNAc(b1-3)GalNAc
# In short: as §1
# [42] = target: Neu5Ac(a2-6)Gal(b1-4)GlcNAc(b1-2)Man(a1-3)Man(b1-4)GlcNAc(b1-4)GlcNAc
# In short: as §1
# [43] = target: Neu5Ac(a2-6)Gal(b1-4)GlcNAc(b1-2)[Neu5Ac(a2-6)Gal(b1-4)GlcNAc(b1-6)]Man(a1-6)[Neu5Ac(a2-6)Gal(b1-4)GlcNAc(b1-2)Man(a1-3)][GlcNAc(b1-4)]Man(b1-4)GlcNAc(b1-4)GlcNAc
# In short: as §1
# [44] = target: Neu5Ac(a2-6)GalNAc
# In short: as §1
# [45] = target: Neu5Ac(a2-8)Neu5Ac(a2-3)Gal(b1-4)Glc
# In short: as §1
# [46] = target: Neu5Ac(a2-8)Neu5Ac(a2-3)Gal(b1-4)GlcNAc
# In short: as §1
# [47] = target: Neu5Ac(a2-8)Neu5Ac(a2-8)Neu5Ac(a2-3)[Gal(b1-3)GalNAc(b1-4)]Gal(b1-4)Glc
# In short: as §1
# [48] = target: Neu5Ac9Ac(a2-6)Gal(b1-4)GlcNAc
# In short: as §1
# [49] = target: Neu5Gc(a2-8)Neu5Ac(a2-3)Gal(b1-4)GlcNAc
# In short: as §1
binder,measurement,setting,value
"CD4 (Rattus norvegicus), P05540 (protein) MCRGFSFRHLLPLLLLQLSKLLVVTQGSTSITAYKSEGESAEFSFPLNLGEESLQGELRWKAEKAPSSQSWITFSLKNQKVSVQKSTSNPKFQLSETLPLTLQIPQVSLQFAGSGNLTLTLDRGILYQEVNLVVMKVTQPDSNTLTCEVMGPTSPKMRLILKQENQEARVSRQEKVIQVQAPEAGVWQCLLSEGEEVKMDSKIQVLSKGLNSGGGSGGGTGGGDLAPQMLRELQETNAALQDVRELLRQQVKEITFLKNTVMECDACGLDRNLPPLAPLGPHPETLVKVKDAEDQLGARVGYIELDLNSGKILESFRPEERFPMMSTFKVLLCGAVLSRIDAGQEQLGRRIHYSQNDLVEYSPVTEKHLTDGMTVRELCSAAITMSDNTAANLLLTTIGGPKELTAFLHNMGDHVTRLDRWEPELNEAIPNDERDTTMPVAMATTLRKLLTGELLTLASRQQLIDWMEADKVAGPLLRSALPAGWFIADKSGAGERGSRGIIAALGPDGKPSRIVVIYTTGSQATMDERNRQIAEIGASLIKHW",glycan array binding signal (z-score),[1],1.27
same,glycan array binding signal (z-score),[2],1.76
same,glycan array binding signal (z-score),[3],-0.242
same,glycan array binding signal (z-score),[4],0.448
same,glycan array binding signal (z-score),[5],-0.228
same,glycan array binding signal (z-score),[6],1.9
same,glycan array binding signal (z-score),[7],-0.738
same,glycan array binding signal (z-score),[8],2.41
same,glycan array binding signal (z-score),[9],-0.98
same,glycan array binding signal (z-score),[10],3.72
same,glycan array binding signal (z-score),[11],-0.665
same,glycan array binding signal (z-score),[12],2.67
same,glycan array binding signal (z-score),[13],-1.59
same,glycan array binding signal (z-score),[14],0.46
same,glycan array binding signal (z-score),[15],-0.413
same,glycan array binding signal (z-score),[16],3.31
same,glycan array binding signal (z-score),[17],0.109
same,glycan array binding signal (z-score),[18],-1.04
same,glycan array binding signal (z-score),[19],-0.072
same,glycan array binding signal (z-score),[20],-1.09
same,glycan array binding signal (z-score),[21],3.12
same,glycan array binding signal (z-score),[22],2.88
same,glycan array binding signal (z-score),[23],2.6
same,glycan array binding signal (z-score),[24],2.6
same,glycan array binding signal (z-score),[25],2.8
same,glycan array binding signal (z-score),[26],-1.17
same,glycan array binding signal (z-score),[27],-0.868
same,glycan array binding signal (z-score),[28],3.99
same,glycan array binding signal (z-score),[29],-0.623
same,glycan array binding signal (z-score),[30],-0.266
same,glycan array binding signal (z-score),[31],-0.267
same,glycan array binding signal (z-score),[32],-0.65
same,glycan array binding signal (z-score),[33],-1.16
same,glycan array binding signal (z-score),[34],-0.568
same,glycan array binding signal (z-score),[35],1.05
same,glycan array binding signal (z-score),[36],0.207
same,glycan array binding signal (z-score),[37],-0.719
same,glycan array binding signal (z-score),[38],-1.28
same,glycan array binding signal (z-score),[39],-1.14
same,glycan array binding signal (z-score),[40],3.17
same,glycan array binding signal (z-score),[41],2.77
same,glycan array binding signal (z-score),[42],0.03
same,glycan array binding signal (z-score),[43],-1.55
same,glycan array binding signal (z-score),[44],-0.467
same,glycan array binding signal (z-score),[45],-0.183
same,glycan array binding signal (z-score),[46],0.265
same,glycan array binding signal (z-score),[47],0.105
same,glycan array binding signal (z-score),[48],0.028
same,glycan array binding signal (z-score),[49],-0.129
